From PubChem
Most compounds without a hit are left out; they make up all but 1.5% or so of the library.
TNAP act DEA: activators of human TNAP at intermediate phosphate acceptor. P05186. purified TNAP, CDP-star luminescence, 100 mM DEA, 30 min; stronger effect = higher value; scale: 0 levamisole-inhibited, 1 vehicle-only enzyme. activation factor at 20 µM. 64,000 tested, under 10 active;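 active means activation factor of at least 2 at 20 µM, relative to controls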
Cdc25B inh: human M-phase inducer phosphatase 2 inhibition; recombinant Cdc25B, OMFP fluorescence Ex485/Em525; inhibition, %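 (compounds tested at 10 µM final in the well)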; P30305; AID 368; 65,000 tested, 0.1% active; in the data active means inhibition above about 50%
Target sequence (P30305 whole entry, looked up): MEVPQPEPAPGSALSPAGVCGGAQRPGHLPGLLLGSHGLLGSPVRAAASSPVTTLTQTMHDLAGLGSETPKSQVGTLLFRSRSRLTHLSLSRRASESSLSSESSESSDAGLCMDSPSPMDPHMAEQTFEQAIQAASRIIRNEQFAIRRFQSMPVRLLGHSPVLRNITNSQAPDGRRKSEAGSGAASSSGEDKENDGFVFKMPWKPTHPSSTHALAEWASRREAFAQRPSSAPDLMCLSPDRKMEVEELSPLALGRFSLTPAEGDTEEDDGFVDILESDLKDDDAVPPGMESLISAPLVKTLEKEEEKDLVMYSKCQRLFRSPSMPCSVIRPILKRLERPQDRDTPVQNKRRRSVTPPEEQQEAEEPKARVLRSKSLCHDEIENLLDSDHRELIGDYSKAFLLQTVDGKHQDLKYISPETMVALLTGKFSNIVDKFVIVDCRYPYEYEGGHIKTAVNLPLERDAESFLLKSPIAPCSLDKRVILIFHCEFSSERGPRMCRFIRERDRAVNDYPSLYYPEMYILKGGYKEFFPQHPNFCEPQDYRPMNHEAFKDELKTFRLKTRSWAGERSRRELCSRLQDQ
HePTP inh: inhibitors of human HePTP phosphatase; P35236; recombinant HePTP phosphatase activity, OD absorbance; inhibition, % at 20 µM; 110,000 tested, 0.64% active; in the data active means inhibition above about 50%;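 further: plate controls were vehicle for no effect and reference inhibitor for full effect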
Hsp90 inh: displaces geldanamycin probe from tumor Hsp90. 64,000 tested, 0.35% active. inhibition, % at 30 µM. P07900. NCI-N417 lysate Hsp90, Cy3B-geldanamycin FP displacement;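 active means inhibition above 50%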;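 further: 0% = tracer plus lysate wells and 100% = tracer alone without lysate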
PLAP activator: human PLAP activation | P05187 | purified PLAP enzyme, luminescent substrate read-out; stronger effect = higher value | activation fold at 20 µM | 96,000 tested, 1.2% active | AID 696; in the data active means activation fold above about 2
DUSP1 inh: blocks human MKP-1 phosphatase activity | P28562 | recombinant MKP-1, OMFP hydrolysis fluorescence | inhibition, %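 (compounds tested at a single concentration somewhere between 10 and 100 µM)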 | 65,000 tested, 0.15% active;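 active means inhibition above about 50%, limit read from the data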;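 further: 0% = DMSO max control wells and 100% = wells with enzyme stopped by NaOH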
* = called active by the depositor; / = not tested or not shown.

SMILES | TNAP act DEA | Cdc25B inh | HePTP inh | Hsp90 inh | PLAP activator | DUSP1 inh
Cn1c(CSc2ncn[nH]2)nc2ccccc21 | 0.9 | -7 | -7 | -3 | 2.8* | -17
COCCCNC(=O)CN(c1ccc(Br)cc1)S(C)(=O)=O | / | / | -2 | / | / | /
CCCOC(=O)c1c(-c2ccc(OC)c(OC)c2)csc1N | / | / | 104* | / | / | /
CCCCCn1c(CN(C)Cc2ccccc2)nc2c1c(=O)n(C)c(=O)n2C | 0.8 | -20 | 7 | -9 | 2* | 17
N#C/C(=C\c1ccc(O)c(O)c1)C(=O)NCCCNC(=O)/C(C#N)=C/c1ccc(O)c(O)c1 | / | / | / | 81* | / | /
CCc1c(C)c(C#N)c2nc3ccccc3n2c1Nc1ccc(OC)cc1 | / | / | -6 | / | / | /
O=C(Nc1ccccn1)c1ccc2ccccc2n1 | 0.9 | 70* | 10 | -3 | 1.1 | -1
C=CCc1cccc2cc(C(=O)Nc3ccc(S(=O)(=O)Nc4nnc(CC)s4)cc3)c(=O)oc12 | / | / | 103* | / | / | /
COc1ccc2nc(NC(=O)CN(C)S(=O)(=O)c3cccs3)sc2c1 | / | / | / | / | 1.2 | /
CCOC(=O)Nc1sc2c(c1C(N)=O)CCC(C)C2 (centres undefined) | / | / | 103* | / | / | /
C=CCN=C1CC(C)(C)CC(=O)/C1=C(/O)CCC | / | / | 102* | / | / | /
CC(=O)[C@]1(O)Cc2c(O)c3c(c(O)c2[C@@H](O[C@H]2C[C@H](N)[C@H](O)[C@H](C)O2)C1)C(=O)c1ccccc1C3=O | / | / | / | 156* | / | /
Cc1ccc(-c2cnc(NC(=O)CCC(=O)N3CCCCC3)n2C)cc1 | 0.9 | 10 | -7 | 4 | 1.5 | 24
Cc1ccc(NCC(O)COc2ccc(OCC(O)CNc3ccc(C)c(C)c3)cc2)cc1C (centres undefined) | / | / | 13 | / | / | /
CCCOC(=O)c1c(-c2ccc(OCC)cc2)csc1N | / | / | -10 | / | / | /
CCc1cc(C(=O)NNC(=S)NCC2CCCO2)cs1 (centres undefined) | / | / | / | / | 2.2* | /
O=C(N/N=C/c1ccccc1O)c1cnccn1 | / | / | 104* | / | / | /
CCc1cc(C)cc(OCCOc2ccc(C=C3C(=O)NC(=O)NC3=O)cc2)c1 | / | / | 17 | / | / | /
Cc1sc(NC(=O)CCC2CCCCC2)nc1-c1ccccc1 | / | / | 102* | / | / | /
Cc1ccc(NC(=O)NNC(=O)C2CC(c3cccnc3)=NO2)cc1 (centres undefined) | / | / | / | / | 2* | /
COc1ccc(C=NN2CCN(c3ccccn3)CC2)cc1OCc1ccccc1 | / | / | 3 | / | / | /
Cc1ccc(NC2=NC3(CCCCC3)N=C(N)N2)c(C)c1 | 0.9 | -1 | 0 | -2 | 2.2* | 7
Brc1ccc2ncnc(NCCc3ccccc3)c2c1 | / | / | 10 | / | / | /
C=CCNC(=S)NNC(=O)c1csc(C)c1CC | / | / | / | / | 2.1* | /
CC(=O)Nc1ccc(OC(=O)c2c(F)cccc2F)cc1 | / | / | 90* | / | / | /
SMILES | TNAP act DEA | Cdc25B inh | HePTP inh | Hsp90 inh | PLAP activator | DUSP1 inh
O=[N+]([O-])c1ccc(/C=N\Nc2nc(-c3ccccc3)c3cc(Cl)ccc3n2)o1 | / | / | 11 | / | / | /
COc1ccc(OC)c(-n2c(-c3cc(-c4ccc(F)cc4)n[nH]3)n[nH]c2=S)c1 | / | / | / | / | 2* | /
O=C(Nc1nc2ccccc2[nH]1)C1CC1c1ccccc1 (centres undefined) | / | / | 9 | / | / | /
COc1ccccc1C(=O)Nc1nc(-c2ccccc2)c(-c2ccc([N+](=O)[O-])cc2)s1 | / | / | -15 | / | / | /
COc1ccc2cc(CN(CC3CCCO3)S(=O)(=O)c3ccccc3Cl)c(=O)[nH]c2c1 (centres undefined) | / | / | / | / | 2* | /
COc1cc(-c2nnc3ccc(C(F)(F)F)cn23)ccc1Oc1ccc([N+](=O)[O-])cc1 | / | / | 102* | / | / | /
OCc1nc2ccccc2n1C/C=C/c1ccccc1 | 1 | -5 | -12 | -1 | 2* | 5
C/C(=N/NC(=O)c1cc(-c2ccc3ccccc3c2)n[nH]1)c1ccc([N+](=O)[O-])cc1 | / | / | -25 | / | / | /
O=C1/C(=C/c2cccc([N+](=O)[O-])c2)SC(=S)N1C1CCS(=O)(=O)C1 (centres undefined) | / | / | 2 | / | / | /
Cc1ccc(C)c(S(=O)(=O)NCc2ccccn2)c1 | / | / | -9 | / | / | /
Cc1ccc(OCc2nc(-c3ccccn3)n[nH]2)cc1 | / | / | / | / | 2.6* | /
Cc1onc(-c2c(F)cccc2Cl)c1C(=O)Nc1nc2ccccc2[nH]1 | / | / | / | / | 2* | /
O=C(Cn1nc(C(F)F)cc1C(F)F)NNC(=S)Nc1ccc(Cl)cc1 | / | / | / | / | 2* | /
CCN(CC)CCCNc1cc(OC)cc2ccc(OC)nc12 | / | / | / | 67* | / | /
NC1=NC2(CCN(Cc3ccccc3)CC2)n2c(nc3ccccc32)N1 | 1.3 | 0 | 2 | 1 | 2.6* | -1
O=C1CC(N2CCN(CCc3ccccn3)CC2)C(=O)N1c1ccc(Cl)cc1 (centres undefined) | 1 | 59* | 10 | -1 | 1.2 | 12
COc1cc(/C=c2\sc3nc4ccccc4n3c2=O)cc(I)c1OCC(=O)O | / | / | 75* | / | / | /
O=C(CSc1ncn[nH]1)c1ccccc1 | 0.9 | -6 | 0 | -5 | 2.2* | -22
Cc1ccc(-c2nc3cc(Cl)ccc3o2)cc1NC(=O)C(C)C | / | / | -2 | / | / | /
COc1ccc(/C=C(\NC(=O)c2ccccc2)C(=O)NCCCn2ccnc2)cc1 | / | / | -5 | / | / | /
O=C1NC(=S)S/C1=C/c1ccc(O)c(Br)c1 | / | / | 104* | / | / | /
Cc1cc(C)c(S(=O)(=O)N2CCC(C(=O)NCc3ccc(Cl)cc3Cl)CC2)c(C)c1 | / | / | / | / | 2.4* | /
COc1cccc2cc(C(=O)Nc3ccc(C(C)=O)cc3)c(=O)oc12 | / | / | 3 | / | / | /
O=C(NCCC(c1ccccc1)c1ccccc1)c1cc2ccccc2oc1=O | / | / | -4 | / | / | /
Cc1cc(=O)oc2c(I)c(OCc3ccccc3)ccc12 | / | / | 2 | / | / | /
SMILES | TNAP act DEA | Cdc25B inh | HePTP inh | Hsp90 inh | PLAP activator | DUSP1 inh
O=C(O)C1CC(=O)N(c2ccc3c(c2)OCCO3)C1 (centres undefined) | / | / | / | / | 1.1 | /
CCOc1cc(/C=C2\SC(=S)N(C3CCCCC3)C2=O)ccc1O | / | / | -1 | / | / | /
Cc1cccc(CSc2ncnc3nc[nH]c23)c1 | 1 | 0 | -4 | 1 | 2.2* | 10
Cc1ccccc1NC(=O)NCCCN1CCN(c2ccccc2)CC1 | / | / | / | / | 2.8* | /
CC(=O)NCCn1c(SCc2ccccc2C)nc2ccccc2c1=O | / | / | / | / | 1.3 | /
CC(=O)c1ccc(NC(=O)/C=C/c2ccccc2)cc1 | / | / | -26 | / | / | /
N=C1S/C(=C\c2ccc(-c3cccc(C(=O)O)c3)o2)C(=O)N1c1ccc2c(c1)OCO2 | / | / | 103* | / | / | /
OCCCc1nc2n(n1)C(c1ccccc1)C=C(c1ccccc1)N2 (centres undefined) | 0.9 | 2 | -7 | 92* | 1 | 7
Cc1ccc(C(=O)CSc2nnnn2-c2ccccc2)c(C)c1 | / | / | 10 | / | / | /
CC1=CC(c2ccc(Cl)cc2)n2nc(NC(=O)c3ccccc3)nc2N1 (centres undefined) | / | / | / | / | 2.3* | /
CC1CCC(N2CCN(S(=O)(=O)c3ccc(Cl)cc3)CC2)CC1 (centres undefined) | / | / | -8 | / | / | /
COc1ccc(OC)c(N/C(N)=N/c2nc(C(F)(F)F)cc(=O)[nH]2)c1 | / | / | 7 | / | / | /
CCCCOC(=O)c1ccc(NC(=O)CSc2ccccn2)cc1 | / | / | 0 | / | / | /
CN(Cc1ccccc1)c1nc2c(c(=O)n(C)c(=O)n2C)n1CCCc1ccccc1 | 0.9 | -1 | -2 | 0 | 2.1* | 36
